The source of these data is publication PMC7819943, “Rice protein-binding microarrays: a tool to detect cis-acting elements near promoter regions in rice”.

Over roughly 68,000 sequences, “fluorescence intensity (a.u.)” has its median near 9,100; the highest 2% begin near 16,000. The full list was thinned out, with the highest values kept by preference.

Sequence of OsWRKY34 (Q0JBA9 entry or part of it): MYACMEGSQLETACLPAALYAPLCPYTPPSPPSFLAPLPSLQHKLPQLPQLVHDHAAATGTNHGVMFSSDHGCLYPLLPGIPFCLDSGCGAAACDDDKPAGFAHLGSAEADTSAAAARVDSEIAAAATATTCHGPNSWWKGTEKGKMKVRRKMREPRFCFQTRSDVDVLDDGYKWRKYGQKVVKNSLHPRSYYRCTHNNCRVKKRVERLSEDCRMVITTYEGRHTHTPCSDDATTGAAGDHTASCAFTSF

The experiment addresses OsWRKY34 (Oryza sativa, UniProt Q0JBA9 1-250). The experiment in a line: protein-binding microarray (RPBM); PBS, 2% BSA, 51.3 ng/ul salmon testes DNA, 50 uM zinc acetate, 200 nM TF, 25 C, 1 h; high values mean tight binding. To be noted: protein: recombinant; tags: N-terminal polyhistidine and DsRed monomer fusion (pET32a); label: CyDye5-dUTP incorporated in the synthesized complementary strand; 3' TTTTT single-stranded linker to array surface; dsDNA, one strand shown. The method in brief:
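An Axon 4000B scanner gave the binding signal as per-feature fluorescence intensity in arbitrary units. This followed washing of a custom Agilent array that had been incubated for 1 h at 25 °C with 200 nM protein in PBS, 2% BSA, salmon testes DNA and 50 µM zinc acetate. The proteins were transcription factors fused at the N-terminus to polyhistidine and DsRed, expressed in E. coli BL21-CodonPlus and purified on Ni–NTA.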
On to “AACCTCCACACACCCGCTCATACTACAAGCTAGGTAATCACGGAGTCACCTAGTGCAG”, for which the binding signal was 8040 fluorescence intensity (a.u.).

On to “CTAGATTCGTTTTTTATGGGGTGGAGGGAGTACATGCCTTCGGAGTCACCTAGTGCAG”, for which the binding signal was 12800 fluorescence intensity (a.u.).

Take “TTGCTTTCCTTGGCCTCACGCTTGTTCCATGTTAGTTCGACGGAGTCACCTAGTGCAG”: the binding signal is 16100 fluorescence intensity (a.u.).

In the case of “GCGGGTGGGTCTAGAGATTTTTTTTATTTGTTAATTGGATCGGAGTCACCTAGTGCAG”, the binding signal was 10400 fluorescence intensity (a.u.).

As to “GTCAACTGCCTATCCTAGATATCTATCACTACCGAAAGCCCGGAGTCACCTAGTGCAG”, the binding signal is 8930 fluorescence intensity (a.u.).

With “ACGTAGGAAGGTGGAAGCGGTTTCTTGGGGTTTGGATATGCGGAGTCACCTAGTGCAG”, the binding signal was 11000 fluorescence intensity (a.u.).

For “TCTCTTATACTGATTTTTGGGTCCAATCCCTTACCGTTGACGGAGTCACCTAGTGCAG”, the binding signal was 8150 fluorescence intensity (a.u.).

On to “GAAGCTTCGGGAGTGGTGGTGGGTTGCGGCCGTGCGGCTCCGGAGTCACCTAGTGCAG”, for which the binding signal was 10900 fluorescence intensity (a.u.).

For the sequence “CAGGGCCATGTTCGCTGATACATTGTGTTGGATTGCACTGCGGAGTCACCTAGTGCAG”, the binding signal was 8030 fluorescence intensity (a.u.).

Regarding “CACCGTTAATTTTTTCTCACATGTTTGACCATTCATCTTACGGAGTCACCTAGTGCAG”, the binding signal is 14400 fluorescence intensity (a.u.).

Regarding “GGAGGTCGGTGGCCTCGGCGGTGGAGGTCGGGGTCGGGGACGGAGTCACCTAGTGCAG”, the binding signal was 16500 fluorescence intensity (a.u.).

Consider “CAAGGAGGGAGTTGATGGTGGGATTGATCATGGGAGTTATCGGAGTCACCTAGTGCAG”, for which the binding signal is 8560 fluorescence intensity (a.u.).

In the case of “GCATCGACCGCGCGCGTATACGTTAACGCTCACCTTTGTTCGGAGTCACCTAGTGCAG”, the binding signal is 9420 fluorescence intensity (a.u.).

With “TGTCACATTCGTCTCCGGTCCGTACGTTGCTGTATTTTAGCGGAGTCACCTAGTGCAG”, the binding signal is 17100 fluorescence intensity (a.u.).

Take “GTTCTCGATGTGTTCTAAAATTTTGTTGTTTATAATTTTTCGGAGTCACCTAGTGCAG”: the binding signal is 8190 fluorescence intensity (a.u.).

For “TGTCCTTATCATCTTTGATCAAGTTTTTCTCTTTTCCTATCGGAGTCACCTAGTGCAG”, the binding signal is 9480 fluorescence intensity (a.u.).

As to “GGGCGTGTGGTTGAGAACTTGATTGGGATGATGATGAGACCGGAGTCACCTAGTGCAG”, the binding signal is 10400 fluorescence intensity (a.u.).

On to “CTTTGTTGTTTTCTTCTGTTAGTGTCTGTATTATTCATTACGGAGTCACCTAGTGCAG”, for which the binding signal was 9880 fluorescence intensity (a.u.).

Take “CCATCCACGCGACGCGGCACAACCTCCCGCGCCCAACACACGGAGTCACCTAGTGCAG”: the binding signal was 8760 fluorescence intensity (a.u.).

As for “CCTACCTCCTACTCCTTATCCTCCACTTCGTCGCATTACACGGAGTCACCTAGTGCAG”, the binding signal was 8750 fluorescence intensity (a.u.).

Turning to “CACCAAGCAGTCCCCTGTGTTCATCTTCTGAAGTCTGATTCGGAGTCACCTAGTGCAG”, the binding signal was 8360 fluorescence intensity (a.u.).

With “AACCACTCGCTTCCAAACAATCCAAACCTTCCATGCCATTCGGAGTCACCTAGTGCAG”, the binding signal was 64700 fluorescence intensity (a.u.).

“TGCTTGTACAGTTTCCGGTTTCTTTGCCATTTCGTTTACACGGAGTCACCTAGTGCAG”: the binding signal was 20000 fluorescence intensity (a.u.).

In the case of “AGAGGAGACAGAACCCCTGACTTTATACAGTTTGCAGTTACGGAGTCACCTAGTGCAG”, the binding signal is 8340 fluorescence intensity (a.u.).

Regarding “CTTTTATATAGCTTTGTCTAGTCTTGTGAATTCTCAATTGCGGAGTCACCTAGTGCAG”, the binding signal was 8530 fluorescence intensity (a.u.).

Consider “GCAATCCGTGTAATTAATTATTTTTTCGTTTATACTCTCTCGGAGTCACCTAGTGCAG”, for which the binding signal is 10200 fluorescence intensity (a.u.).

In the case of “CGGTAGGCGTACGTGGAGACCGGTGGAATTCGTCAAAACCCGGAGTCACCTAGTGCAG”, the binding signal is 55000 fluorescence intensity (a.u.).

In the case of “CCGGTCCTTCACCCACTTCAGCTTCACGTTCACCAGCGTCCGGAGTCACCTAGTGCAG”, the binding signal is 10200 fluorescence intensity (a.u.).

For “ATACTCCCTCCGTTTCAAAATGTTTGACACCGTTGACTTTCGGAGTCACCTAGTGCAG”, the binding signal is 12500 fluorescence intensity (a.u.).

Consider “ACTTCCGATGCGTAATAAGGCTTTAGTCCCACAACTGACGCGGAGTCACCTAGTGCAG”, for which the binding signal was 8630 fluorescence intensity (a.u.).

In the case of “ACCTGTGCTTGATGGGATGGAAGCTTGGATTAGGTTGGTTCGGAGTCACCTAGTGCAG”, the binding signal is 8560 fluorescence intensity (a.u.).

For “CTAACCTGGACCGTCCATCCGCGCGAAGTTTTCTCCACCGCGGAGTCACCTAGTGCAG”, the binding signal is 9060 fluorescence intensity (a.u.).

Consider “AAGTTTTCGCGTCCAACTTTCATCGTTCGTCTTATTTGAACGGAGTCACCTAGTGCAG”, for which the binding signal is 10600 fluorescence intensity (a.u.).

Turning to “ATGATACTAGCGGAGCTCACTACTTACTATTAGTCAATGTCGGAGTCACCTAGTGCAG”, the binding signal is 8330 fluorescence intensity (a.u.).

“GTGTTAGGTGCTGAGATTTTTGTACTTGCTTTATTATTTTCGGAGTCACCTAGTGCAG”: the binding signal was 8860 fluorescence intensity (a.u.).

For “CGATCCGCTTGCAGGCGGCGGCGGCGGGAGGGTGGTGGGGCGGAGTCACCTAGTGCAG”, the binding signal is 18000 fluorescence intensity (a.u.).

Regarding “TTTTTGGGTGGGAGTTGTATTTTTTTAACATGTGGGAAAACGGAGTCACCTAGTGCAG”, the binding signal was 21300 fluorescence intensity (a.u.).

For “ATATATATATATATATATATATGTGTGTGTGTGTGTGTCCCGGAGTCACCTAGTGCAG”, the binding signal is 14500 fluorescence intensity (a.u.).

Turning to “GTAGCATGCTTCTATCCTGTCCCGGTGTTTGTCGTACATTCGGAGTCACCTAGTGCAG”, the binding signal is 10200 fluorescence intensity (a.u.).

With “GGGGAGGGAGCCGGGCGGGATTCAGCCATGAGGAGGAGGGCGGAGTCACCTAGTGCAG”, the binding signal is 9050 fluorescence intensity (a.u.).

Regarding “GAGGAGGAGGTGGAGCTACTGGTGGTGGTGGTGGTGGTGGCGGAGTCACCTAGTGCAG”, the binding signal was 16200 fluorescence intensity (a.u.).

As to “TGTACGTGACCAGTAACGCGTTGACCTTTTCTTTGTTGAACGGAGTCACCTAGTGCAG”, the binding signal is 17000 fluorescence intensity (a.u.).
